The nature of test [1]: qHTS assay to identify small molecule antagonists of the vitamin D receptor (VDR) signaling pathway - cell viability counter screen (AID 743225). Note: nearly all actives have a fitted effect of over 50% in size. An outline of the steps: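 Cytotoxicity toward the VDR-bla HEK 293T line was scored by ATP-based CellTiter-Glo luminescence, read in the wells already used for the beta-lactamase readout after 16 h compound treatment under 3 nM 1-alpha,25-dihydroxyvitamin D3 stimulation.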
(In general: Quantitative high-throughput screening tests each substance at several concentrations.)

Test [2] can be described thus: qHTS assay to identify small molecule agonists of the NFkB signaling pathway (AID 1159509; active = well fitted curve in the direction sought with a large enough effect in the signal ratio in the repeat runs, not every such curve was filed as active; the % refers to the signal ratio; note: series mostly up to about 61 µM). An outline of the steps:
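Readout: FRET fluorescence, 405 nm excitation, 460/530 nm emission; beta-lactamase expression disrupts FRET. Cells: ME-180 stably carrying NF-kB-driven bla reporter. Compound exposure 5 hr, 37 C, 5% CO2.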

Test [3] can be described thus: qHTS assay to identify small molecule agonists of the NFkB signaling pathway - cell viability counter screen (AID 1159515; calls by dose curve; note: series mostly up to about 61 µM; nearly all actives have a fitted effect of over 55% in size). An outline of the steps: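 Counter screen run alongside the NFkB-bla agonist assay: ME-180 reporter cells exposed to compounds for 5 hr, then lysed with CellTiter-Glo in the same wells. Luminescence, read after 30 min, reflects viable cells.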

A short description of test [4]: qHTS assay to identify small molecule agonists of the endoplasmic reticulum stress response signaling pathway (AID 1159516; active = well fitted activation curve with a large enough effect in the signal ratio in the repeat runs, not every such curve was filed as active; the % refers to the signal ratio). An outline of the steps: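 For this screen, HeLa cells stably carrying beta-lactamase under the ER stress response element received test compounds, positive controls or DMSO for 5 hr at 37 C; B/G FRET substrate was then added and dual-wavelength emission recorded.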

The nature of test [5]: qHTS assay to identify small molecule agonists of the endoplasmic reticulum stress response signaling pathway - cell viability counter screen (AID 1159517; calls by dose curve; note: series mostly up to about 61 µM; nearly all actives have a fitted effect of over 50% in size). An outline of the steps: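 Steps: seed 1,500 ESRE-bla HeLa cells per well; incubate overnight at 37 C, 5% CO2; add compounds in DMSO for 5 hr; run FRET substrate 2 hr RT; add CellTiter-Glo, wait 30 min, read luminescence.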

Test [6] is described as follows: qHTS assay to identify small molecule antagonists of the retinoid-related orphan receptor gamma (ROR-gamma) signaling pathway - cell viability counter screen (AID 1159520). Note: nearly all actives have a fitted effect of over 50% in size. An outline of the steps: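 Tet-on ROR gamma CHO cells were given compounds for 2 hr, then doxycycline hyclate at 1 uM final, and incubated 16 hr at 37 C. Viability was measured as ATP content by CellTiter-Glo luminescence.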

Test [7] can be described thus: qHTS assay to identify small molecule agonists of the AP-1 signaling pathway (AID 1159526; calls by dose curve; note: potency is the fitted concentration of half-maximal effect).
For test [8], the target named is Retinoic acid receptor RXR-alpha (Homo sapiens) (UniProt P19793). Put plainly: qHTS assay to identify small molecule agonists of the RXR signaling pathway (AID 1159527; calls by dose curve; note: nearly all actives have a fitted effect of over 35% in size). An outline of the steps: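 Reporter activation is measured as beta-lactamase activity via FRET substrate cleavage (emission 460/530 nm) in HEK 293T cells expressing an RXR-alpha-driven bla construct, following 16 hr compound exposure at 37 C.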
Retinoic acid receptor RXR-alpha (Homo sapiens), sequence (P19793 whole entry, looked up): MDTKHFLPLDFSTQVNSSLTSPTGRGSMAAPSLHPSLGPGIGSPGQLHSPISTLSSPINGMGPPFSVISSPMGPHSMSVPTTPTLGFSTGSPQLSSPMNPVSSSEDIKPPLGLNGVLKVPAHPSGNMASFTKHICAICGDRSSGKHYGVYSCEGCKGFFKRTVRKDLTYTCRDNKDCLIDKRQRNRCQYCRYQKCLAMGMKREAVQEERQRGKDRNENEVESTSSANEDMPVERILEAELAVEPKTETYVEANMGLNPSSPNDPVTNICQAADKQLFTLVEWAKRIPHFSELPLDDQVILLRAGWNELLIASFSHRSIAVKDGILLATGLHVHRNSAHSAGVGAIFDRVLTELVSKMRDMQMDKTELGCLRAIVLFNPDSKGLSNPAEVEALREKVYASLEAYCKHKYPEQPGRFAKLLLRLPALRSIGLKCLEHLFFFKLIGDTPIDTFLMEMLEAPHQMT

Test [9] is described as follows: qHTS assay to identify small molecule antagonists of the retinoid acid receptor (RAR) signaling pathway - cell viability counter screen (AID 1159551). Note: nearly all actives have a fitted effect of over 35% in size. An outline of the steps: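 Measured by luminescent ATP detection, viability reflects C3RL4 cells treated 6 h at 37 C with test chemicals in the presence of 1 uM (final) retinol.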
Test [10] is described as follows: qHTS assay to identify small molecule antagonists of the retinoic acid receptor (RAR) signaling pathway (AID 1159552; note: nearly all actives have a fitted effect of over 50% in size). An outline of the steps:
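Overnight-plated C3RL4 reporter cells get compound, then retinol to 1 uM final; plates sit 6 hr at 37 C, 5% CO2. A luciferase reagent is added and light output recorded after 30 min at room temperature.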

Test [11] is described as follows: qHTS assay to identify small molecule antagonists of the estrogen related receptor (ERR) signaling pathway from Tox21 library - cell viability counter screen (AID 1224834). Note: nearly all actives have a fitted effect of over 30% in size. An outline of the steps: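 Seeded ERR cells were rested 6 h at 37 C/5% CO2 before compounds, positive and negative controls or DMSO were added. Incubation continued for 17.5 h, and viability was then quantified by CellTiter-Fluor fluorescence.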

Test [12] concerns the target Nuclear receptor ROR-gamma (Homo sapiens) (UniProt P51449). The test can be described thus: qHTS assay to identify small molecule antagonists of the retinoid-related orphan receptor gamma (ROR-gamma) signaling pathway (AID 1159521; note: nearly all actives have a fitted effect of over 50% in size; note: potency is the fitted concentration of half-maximal effect). An outline of the steps:
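Readout: ONE-Glo luciferase luminescence, 30 min at room temperature. System: Tet-on RORγ CHO, RORE-LUC. Sequence: compound 2 h, doxycycline 1 uM final, 16 h at 37 C.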

The nature of test [13]: qHTS assay to identify small molecule agonists of the AP-1 signaling pathway - cell viability counter screen (AID 1159525; calls by dose curve; note: nearly all actives have a fitted effect of over 55% in size). An outline of the steps: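 Same-well cytotoxicity counter screen of the Tox21 10K library in ME-180 cells. The readout is ATP-dependent luminescence after 5 h compound treatment. Data are normalised to DMSO and tetra n-octyl ammonium bromide controls.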

Test [14] in a line: qHTS assay to identify small molecule agonists of the RXR signaling pathway - cell viability counter screen (AID 1159529). An outline of the steps: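 Tox21 10K compounds were tested for cytotoxicity against GeneBLAzer RXR-alpha HEK 293T cells grown in 2% charcoal-stripped FBS. Exposure lasted 16 hr at 37 C, 5% CO2; viability read by CellTiter-Glo luminescence.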
Test [15] is described as follows: qHTS assay to identify small molecule agonists of the retinoic acid receptor (RAR) signaling pathway (AID 1159553). An outline of the steps:
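6 hr compound exposure (DMSO vehicle) of overnight-plated C3RL4 RARE-luc cells at 37 C; luminescence quantified after 30 min RT with luciferase reagent.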

Test [16] is described as follows: qHTS assay to identify small molecule antagonists of the estrogen related receptor (ERR) signaling pathway (AID 1224819). An outline of the steps:
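Compounds dissolved in DMSO were pin-transferred onto ERR cells that had been plated 6 h earlier, and cells were then incubated 18 h at 37 C; signal was luciferase luminescence via One-Glo.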

A short description of test [17]: qHTS assay to identify small molecule agonists of the estrogen related receptor (ERR) signaling pathway (AID 1224820). An outline of the steps: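 Luminescence readout (One-Glo, 30 min RT) from NTP-supplied ERR cell line exposed to compounds for 18 h at 37 C. Cells seeded 2,000 per well and pre-incubated 6 h before pin-tool compound transfer.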
Test [18] can be described thus: qHTS assay to identify small molecule antagonists of the estrogen related receptor signaling pathway with the pleiotropic PPARgamma coactivator (PGC) cell viability counter screen (AID 1224822; note: series mostly up to about 46 µM). An outline of the steps: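 Counter screen for cell viability: PGC/ERR cells, 6 h pre-incubation after plating, 17.5 h compound exposure at 37 C, fluorescence from CellTiter-Fluor after 30 min.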

The nature of test [19]: qHTS assay to identify small molecule agonists of the estrogen related receptor signaling pathway with the pleiotropic PPARgamma coactivator (PGC) (AID 1224823). An outline of the steps: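 Luminescence readout (One-Glo, 30 min RT) from PGC/ERR cell line treated 18 h at 37 C with pin-tool-delivered DMSO compound solutions; cells plated 6 h before dosing. Quantitative HTS format.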

Inconclusive results are not listed. Values without a mark were called inactive. Calls of active or inactive are those of the source. Unless noted, calls come from the whole dose curve; as a rule, active = well fitted curve in the direction sought with a large enough effect in the repeat runs; inconclusive = weak or mixed curves; inactive = no such curve, though single readings can be large; an effect the other way counts as inactive or inconclusive.

Turning to `CN1[C@@H]2CC[C@H]1CC(OC(=O)c1c[nH]c3ccccc13)C2` (some centres not stated), the Potency result in test [1], in test [6], in test [8], in test [10] and in test [11] was “inactive” in each case. Moreover, the result in test [2], in test [3], in test [4], in test [5] and in test [9] was inactive. The Potency in test [7] is 23.9 µM (active).

For the molecule `CC1CN(c2ccccc2)NC1=O` (configuration not stated), the molecule was classed as inactive in test [2], in test [3], in [5], in [13] and in test [9]. Besides, the Potency entry in test [6], in test [12], in test [8], in [14], in test [10] and in test [11] was “inactive” throughout.

`N#CSCC(=O)O`: the Potency result in test [1], in test [6], in [7], in [8], in test [14] and in test [10] was “inactive” each time. The Potency entry in test [15] and in test [11] was “inactive” throughout. For the same molecule, the outcome in [2], in test [3], in test [5], in [13] and in test [9] was inactive.

For `ICCc1ccccc1`, the Potency result in [1], in test [6] and in test [11] was “inactive” in each case. Moreover, the result in test [2], in [3], in [5], in test [13] and in test [9] was inactive. The Potency in test [12] was 59.9 µM (active).

As to `O=C1N(c2ccccc2)c2ccccc2C1(Cc1ccncc1)Cc1ccncc1`, the Potency entry in test [1], in test [6], in test [12], in test [7], in [8] and in [14] was “inactive” throughout. Further, the Potency result in test [10] and in [15] was “inactive” in each case. Further, the result in test [2], in test [3], in test [5], in test [9], in test [16] and in [17] was inactive. In addition, the molecule was called inactive in test [18] and in [19].

Regarding `CCOC(=O)[C@H](CCc1ccccc1)N[C@@H](C)C(=O)N1Cc2cc(OC)c(OC)cc2C[C@H]1C(=O)O`, the Potency entry in [1], in [6], in test [7], in test [8], in [14] and in test [10] was “inactive” in each case. The call in [2], in test [3], in [5], in [13] and in test [9] was inactive.

Turning to `Cc1cc(NS(=O)(=O)c2ccc(N)cc2)nc(C)n1`, the Potency result in test [1], in test [6], in test [7], in test [8], in [14] and in test [10] was “inactive” throughout. The Potency result in [15] and in test [11] was “inactive” in each case. Moreover, the outcome in test [2], in test [3], in [5], in [13] and in [9] was inactive.

As for `CC(C)OC(C)C`, the Potency entry in test [1], in test [6], in [12], in test [7], in test [8] and in [10] was “inactive” in each case. Further, the Potency result in test [11] was “inactive”. In addition, the result in [2], in test [3], in test [5] and in test [9] was inactive.

Take `Cc1onc(-c2ccccc2)c1C(=O)Cl`: the Potency result in test [1], in test [6], in test [7], in [8], in [14] and in test [10] was “inactive” throughout. Further, the Potency result in test [11] is “inactive”. Also, the outcome in test [2], in [3], in test [5], in test [13] and in [9] was inactive.

These data come from PubChem BioAssay (Tox21).
